# Source: PubChem BioAssay
# Where “and” joins values, the source holds several entries; their conditions need not be identical. Identical values can stand only once. Calls of active or inactive are those of the source.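 Rule for the calls, unless noted: active = mean z-score across replicates of 1.96 or higher in either the MELAS or the Rieske mutant cell line; inactive = the rest.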
# How the values were obtained:
# [1] = polyglutamine-triggered caspase-3 activation inhibitors, cell-based (AID 1583); details: polyglutamine-induced caspase-3 activation, cell assay; stronger effect = higher value;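 tested at 10 µM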
# [2] = suppressors of polyQ aggregation in yeast, 75Q-TubU reporter (AID 1593); details: Yeast 75Q polyglutamine aggregation reporter
# [3] = inhibitors of mitochondrial cytochrome c release, biochemical, purified mitochondria (AID 1603); details: stronger effect = lower value;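 note: mouse liver mitochondria challenged with calcium chloride; signal normalized to the plate average as 100%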
# [4] = inhibitors of polyQ protein aggregation (AID 1604); details: polyglutamine-induced protein aggregation inhibition assay; stronger effect = higher value; tested at 2.5 µM
# [5] = enhancers of glutamate uptake in motor neurons, MN-1 cell line (AID 1612); details: MN-1 motor neuron cells, stronger effect = higher value;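 note: tested at 1 µM final; 0% = mean of DMSO vehicle wells on each plate; positive means more glutamate uptake than control and negative means less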
# [6] = suppressors of polyglutamine aggregation in yeast, 75Q-TubH (AID 1616); details: S. cerevisiae 75Q-TubH polyglutamine aggregation suppression; stronger effect = higher value
# [7] = stimulators of nuclear beta-catenin in C2C12, primary screen, imaging, WNT3A-conditioned medium, mouse C2C12, NPC library (AID 1117326; in the data active = nuclear beta-catenin stimulation mostly above about 4.2%, no sharp cut-off; inactive = mostly below about 10%); details: stronger effect = higher value
# [8] = stimulators of insulin release from INS-1E, primary screen, cell-based, 5 mM glucose, NPC library (AID 1117329;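 active = compound raises insulin release from rat beta cells at 5 mM glucose, no numeric limit stated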); details: rat INS-1E insulin secretion, at 10 µM, stronger effect = higher value
# [9] = growth inhibition of GSK3B-pretreated HCT116 cells – cell-based, CellTiter-Glo, 0.2 to 20 µM (AID 1117336;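 active = compounds lowering colon cancer cell viability after pretreatment blocking the GSK3B kinase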); details: HCT116 viability after GSK3B inhibitor, at 20 µM, stronger effect = higher value
# [10] = inhibition of endothelial tube formation, primary screen, imaging, VEGF stimulated, CD31 staining, tube area, NPC library (AID 1117340;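 active = compound that reduces growth-factor-driven endothelial tube area in a mixed cell culture, no cutoff stated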); details: VEGF-stimulated ADSC/ECFC co-culture, at 10 µM, stronger effect = higher value
# [11] = glucagon-like peptide 1 release enhancers, primary assay, NCI-H716 cell line, NPC library (AID 1117341;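 active = compound raises GLP1 secretion from the human gut endocrine cells, with no numeric limit stated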); details: NCI-H716 cells, at 10 µM, stronger effect = higher value
# [12] = HCT116 colon cancer cell growth inhibition, primary screen, CellTiter-Glo luminescence, NPC library (AID 1117342;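 active = compounds that lower survival of HCT116 colon cancer cells in the luminescence readout, no numeric limit stated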); details: at 20 µM (top of the series)
# [13] = CellTiter-Glo luminescent readout of SW480 viability loss, NPC library primary (AID 1117343;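 active = compounds that lower viability of the colon cancer cells in the luminescence readout, with no numeric limit stated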); details: CellTiter-Glo luminescence; at 20 µM (top of the series)
# [14] = decreased DLD-1 cellular survival, CellTiter-Glo luminescent readout, NPC compound collection, primary HTS (AID 1117346;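 active = compounds that lower survival of DLD-1 colon cancer cells in the luminescence readout, no cutoff given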); details: DLD-1 viability, CellTiter-Glo luminescence; at 20 µM (top of the series)
# [15] = molecular target: 6-phosphogluconate dehydrogenase, decarboxylating (Homo sapiens) (UniProt P52209); experiment: 6PGD enzyme inhibitors, primary screen, biochemical, human, recombinant enzyme, NADPH absorbance (AID 1159550;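 active = at least 20% inhibition of 6-phosphogluconate dehydrogenase activity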); details: recombinant 6PGD, NADPH absorbance 341 nm; at 10 µM; stronger effect = higher value
# Sequence of 6-phosphogluconate dehydrogenase, decarboxylating (Homo sapiens) (P52209 whole entry, looked up): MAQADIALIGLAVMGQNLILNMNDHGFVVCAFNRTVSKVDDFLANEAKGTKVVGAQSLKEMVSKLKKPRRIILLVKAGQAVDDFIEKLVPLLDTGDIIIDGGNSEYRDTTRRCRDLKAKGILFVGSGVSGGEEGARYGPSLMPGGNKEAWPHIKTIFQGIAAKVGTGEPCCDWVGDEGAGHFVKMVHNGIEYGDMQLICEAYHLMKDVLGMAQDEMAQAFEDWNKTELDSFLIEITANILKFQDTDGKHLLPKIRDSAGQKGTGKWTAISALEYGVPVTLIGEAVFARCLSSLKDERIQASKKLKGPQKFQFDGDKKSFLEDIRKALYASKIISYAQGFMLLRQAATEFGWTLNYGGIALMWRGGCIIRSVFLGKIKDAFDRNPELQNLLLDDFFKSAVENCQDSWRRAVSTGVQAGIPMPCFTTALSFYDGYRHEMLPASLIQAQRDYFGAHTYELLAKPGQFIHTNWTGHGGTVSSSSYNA
# [16] = differential killing of epithelial or mesenchymal cells, primary screen, imaging, PC-3E GFP, TEM4-18 mCherry, co-culture (AID 1345086;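 active = compounds killing one labelled cell type while sparing the other, by normalised counts and ratio limits, not self-fluorescent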;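 for all read-outs here: cells exposed to compound for 72 h before imaging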;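 for red/green cell ratio (normalised): normalised mesenchymal count divided by normalised epithelial count so high means epithelial killing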); details: imaging cell counts, at 1 µM; for red/green cell ratio (normalised): actives lie on both sides, counts scaled to control wells, 1 = unselective
# [17] = survival rescue of mitochondrial mutant cells in low glucose, primary screen, MELAS cybrids, Rieske KO mouse fibroblasts, CellTiter-Glo (AID 1508586);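 note: z relative to plate mean and SD of compound and empty wells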
# [18] = molecular target: NAD(+) hydrolase SARM1 (Homo sapiens) (UniProt Q6SZW1); experiment: SARM1 TIR NADase inhibitors, cell lysate, NAD-Glo luminescence (AID 1508614;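 active = compound whose remaining NAD level is above about 45 nM, limit read from the data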;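 note: higher remaining NAD means stronger inhibition of SARM1 NADase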); details: SAM-TIR HEK293T lysate NADase, at 1 µM, stronger effect = higher value
# Sequence of NAD(+) hydrolase SARM1 (Homo sapiens) (Q6SZW1 whole entry, looked up, the tested form may be a part): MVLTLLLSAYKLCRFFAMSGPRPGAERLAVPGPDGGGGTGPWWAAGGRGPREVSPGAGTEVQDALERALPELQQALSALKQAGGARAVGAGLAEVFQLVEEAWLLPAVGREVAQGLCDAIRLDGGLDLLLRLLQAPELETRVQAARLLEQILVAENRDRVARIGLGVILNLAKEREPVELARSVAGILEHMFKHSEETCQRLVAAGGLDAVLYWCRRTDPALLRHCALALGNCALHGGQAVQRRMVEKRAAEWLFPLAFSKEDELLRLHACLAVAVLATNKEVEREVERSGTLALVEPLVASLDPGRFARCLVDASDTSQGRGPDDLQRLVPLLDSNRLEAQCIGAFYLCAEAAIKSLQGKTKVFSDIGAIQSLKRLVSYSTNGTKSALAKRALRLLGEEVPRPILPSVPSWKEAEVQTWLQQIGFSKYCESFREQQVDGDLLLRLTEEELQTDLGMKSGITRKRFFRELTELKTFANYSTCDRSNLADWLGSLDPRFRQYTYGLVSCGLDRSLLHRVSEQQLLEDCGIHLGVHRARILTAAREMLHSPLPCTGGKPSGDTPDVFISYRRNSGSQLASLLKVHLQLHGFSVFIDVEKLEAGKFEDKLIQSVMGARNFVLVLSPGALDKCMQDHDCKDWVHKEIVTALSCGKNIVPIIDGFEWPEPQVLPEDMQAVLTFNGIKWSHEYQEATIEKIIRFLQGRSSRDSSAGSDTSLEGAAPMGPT
# [19] = molecular target: Mitogen-activated protein kinase 7 (Homo sapiens) (UniProt Q13164); experiment: ERK5 transactivation activators in reporter cells, primary screen, cell-based, HTS (AID 1508626;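 active = luciferase signal above three times the same-plate solvent-only control wells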;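 note: luciferase driven by Gal4-ERK5 fusion binding five Gal4 sites before minimal TATA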); details: HeLa Gal4-ERK5 transactivation, 18 h, at 5 µM, stronger effect = higher value
# Sequence of Mitogen-activated protein kinase 7 (Homo sapiens) (Q13164 whole entry, looked up, the tested form may be a part): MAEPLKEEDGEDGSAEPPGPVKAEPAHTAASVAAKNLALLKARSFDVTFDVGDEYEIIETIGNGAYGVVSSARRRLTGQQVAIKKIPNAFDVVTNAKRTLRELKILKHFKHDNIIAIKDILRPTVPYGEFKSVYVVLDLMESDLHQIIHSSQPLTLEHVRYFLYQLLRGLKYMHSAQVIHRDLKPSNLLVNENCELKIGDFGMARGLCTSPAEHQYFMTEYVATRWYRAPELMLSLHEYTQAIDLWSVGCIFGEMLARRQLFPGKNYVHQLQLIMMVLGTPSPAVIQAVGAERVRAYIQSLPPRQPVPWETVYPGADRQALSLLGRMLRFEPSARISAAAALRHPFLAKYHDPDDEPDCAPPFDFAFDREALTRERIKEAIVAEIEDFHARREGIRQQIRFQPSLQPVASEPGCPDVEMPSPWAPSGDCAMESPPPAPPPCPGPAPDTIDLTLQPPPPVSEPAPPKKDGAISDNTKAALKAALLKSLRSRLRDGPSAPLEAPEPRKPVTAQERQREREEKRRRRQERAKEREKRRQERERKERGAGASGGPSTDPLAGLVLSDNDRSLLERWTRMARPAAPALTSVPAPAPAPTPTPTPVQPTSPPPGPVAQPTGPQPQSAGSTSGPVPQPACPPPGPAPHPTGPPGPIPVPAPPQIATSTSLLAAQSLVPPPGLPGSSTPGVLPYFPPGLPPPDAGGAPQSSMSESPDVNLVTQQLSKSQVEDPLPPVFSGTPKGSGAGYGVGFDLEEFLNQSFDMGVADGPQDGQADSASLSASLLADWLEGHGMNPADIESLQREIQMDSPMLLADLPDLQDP
# [20] = ICB984 medulloblastoma cell growth inhibition, synergistic combos for chromothripsis tumors, cisplatin or BGB combos (AID 1671451; call rule not given here;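 note: cells exposed for 96 hours before readout; 0% = vehicle DMSO and 100% = killing by high DMSO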); details: ICB984 medulloblastoma cells, drug combinations, stronger effect = higher value
# [21] = measured here: epithelial PC-3E GFP cell survival
# [22] = measured here: mesenchymal TEM4-18 mCherry cell survival
# [23] = MELAS cybrid survival, CellTiter-Glo 48 h, stronger effect = higher value
# [24] = Rieske KO mouse fibroblast survival, CellTiter-Glo 72 h
smiles,measurement,setting,value
CCN(CC)CCCC(C)Nc1c2ccc(Cl)cc2nc2ccc(OC)cc12 (configuration not stated),inhibition,[1],-263%
same,score,[2],0.79
same,cytochrome c release ratio,[3],1.44
same,inhibition of aggregation,[4],77.3%
same,glutamate uptake change,[5],2.03%
same,aggregation suppression score,[6],1.04
same,nuclear beta-catenin stimulation,[7]; at 10 µM,3.9% (inactive)
same,nuclear beta-catenin stimulation,"[7]; stimulation, at 2 µM",1.8%
same,insulin secretion stimulation,[8],84.6% (active)
same,viability decrease,[9],103% (active)
same,tube area decrease,[10],97.1% (active)
same,GLP1 secretion stimulation,[11],7.1% (inactive)
same,inhibition of viability,[12],102% (active)
same,viability decrease (inhibition),[13],122% (active)
same,viability decrease (inhibition),[14],97.7% (active)
same,inhibition,[15],1.31% (inactive)
same,red/green cell ratio (normalised),[16],1.37 (inactive)
same,normalised cell number,[16]; [21],0.76
same,normalised cell number,[16]; [22],1.04
same,z-score,[17]; [23],0.298 and 1.99 (active) and 1.02
same,z-score,[17]; [24],6.25 and 5.35 and 3.32
same,remaining NAD,[18],10 nM (inactive)
same,luciferase signal,[19],1610 AU (active)
same,inhibition,"[20]; BGB IC20 combo, at 0.005 µM",-4.02%
same,inhibition,"[20]; BGB IC40 combo, at 0.005 µM",16.5%
same,inhibition,"[20]; BGB IC40 combo, at 0.05 µM",90.3%
same,inhibition,[20]; at 0.5 µM,-2.08% (inactive)
same,inhibition,"[20]; cisplatin combo, at 0.05 µM",90%
same,inhibition,"[20]; cisplatin combo, at 0.5 µM",-4.11%
same,inhibition,"[20]; cisplatin combo, at 5 µM",-21.6%
same,inhibition,"[20]; measured here: 5 uM single agent, at 5 µM",1.6%
Cc1noc(NS(=O)(=O)c2ccc(N)cc2)c1C,inhibition,[1],16.5%
same,score,[2],1.57
same,cytochrome c release ratio,[3],0.89
same,inhibition of aggregation,[4],1.83%
same,glutamate uptake change,[5],-4.32%
same,aggregation suppression score,[6],1.13
same,nuclear beta-catenin stimulation,[7]; at 10 µM,0.8% (inactive)
same,nuclear beta-catenin stimulation,"[7]; stimulation, at 2 µM",0.7%
same,insulin secretion stimulation,[8],-1.5% (inactive)
same,viability decrease,[9],-14.5% (inactive)
same,tube area decrease,[10],8.7% (inactive)
same,GLP1 secretion stimulation,[11],0.1% (inactive)
same,inhibition of viability,[12],0.13% (inactive)
same,viability decrease (inhibition),[13],-27% (inactive)
same,viability decrease (inhibition),[14],-5.7% (inactive)
same,inhibition,[15],-15.2% (inactive)
same,red/green cell ratio (normalised),[16],1.68 (inactive)
same,normalised cell number,[16]; [21],0.73
same,normalised cell number,[16]; [22],1.22
same,z-score,[17]; [23],-0.0643 (inactive) and 0.19 (inactive)
same,z-score,[17]; [24],-0.11 and -0.107
same,remaining NAD,[18],10 nM (inactive)
same,luciferase signal,[19],100 AU (inactive)
c1ccc(CC2=NCCN2)cc1,inhibition,[1],7.62%
same,score,[2],1.26
same,cytochrome c release ratio,[3],1.14
same,inhibition of aggregation,[4],87%
same,glutamate uptake change,[5],1.58%
same,aggregation suppression score,[6],1.3
same,nuclear beta-catenin stimulation,[7]; at 10 µM,0.4% (inactive)
same,nuclear beta-catenin stimulation,"[7]; stimulation, at 2 µM",1%
same,insulin secretion stimulation,[8],-1% (inactive)
same,viability decrease,[9],-3.85% (inactive)
same,tube area decrease,[10],-0.5% (inactive)
same,GLP1 secretion stimulation,[11],1.9% (inactive)
same,inhibition of viability,[12],-10.6% (inactive)
same,viability decrease (inhibition),[13],15.1% (inactive)
same,viability decrease (inhibition),[14],5.35% (inactive)
same,inhibition,[15],-8.93% (inactive)
same,red/green cell ratio (normalised),[16],1.19 (inactive)
same,normalised cell number,[16]; [21],0.88
same,normalised cell number,[16]; [22],1.04
same,z-score,[17]; [23],-0.147 (inactive) and 0.373 (inactive)
same,z-score,[17]; [24],-0.183 and 0.131
same,remaining NAD,[18],10 nM (inactive)
same,luciferase signal,[19],44 AU (inactive)
COc1ccccc1OC(=O)Oc1ccccc1OC,nuclear beta-catenin stimulation,[7]; at 10 µM,1.1% (inactive)
same,nuclear beta-catenin stimulation,"[7]; stimulation, at 2 µM",0.3%
same,insulin secretion stimulation,[8],-2.4% (inactive)
same,viability decrease,[9],6.05% (inactive)
same,tube area decrease,[10],14.8% (inactive)
same,GLP1 secretion stimulation,[11],1.6% (inactive)
same,inhibition of viability,[12],3.6% (inactive)
same,viability decrease (inhibition),[13],31.6% (inactive)
same,viability decrease (inhibition),[14],14.4% (inactive)
CCN(CCO)CCCC(C)Nc1ccnc2cc(Cl)ccc12 (configuration not stated),inhibition,[1],-6.7%
same,score,[2],1.54
same,cytochrome c release ratio,[3],0.8
same,inhibition of aggregation,[4],27.4%
same,glutamate uptake change,[5],0%
same,aggregation suppression score,[6],1.3
same,nuclear beta-catenin stimulation,[7]; at 10 µM,3.8% (inactive)
same,nuclear beta-catenin stimulation,"[7]; stimulation, at 2 µM",4.2%
same,insulin secretion stimulation,[8],1.6% (inactive)
same,viability decrease,[9],18.3% (inactive)
same,tube area decrease,[10],22.5% (inactive)
same,GLP1 secretion stimulation,[11],4.3% (inactive)
same,inhibition of viability,[12],8.93% (inactive)
same,viability decrease (inhibition),[13],-0.9% (inactive)
same,viability decrease (inhibition),[14],-7.1% (inactive)
same,inhibition,[15],13.2% (inactive)
same,red/green cell ratio (normalised),[16],0.76 (inactive)
same,normalised cell number,[16]; [21],1.45
same,normalised cell number,[16]; [22],1.1
same,z-score,[17]; [23],-0.0994 (inactive)
same,z-score,[17]; [24],0.0866
same,remaining NAD,[18],10 nM (inactive)
same,luciferase signal,[19],96 AU (inactive)
CCC1(c2ccccc2)C(=O)NCNC1=O,inhibition,[1],9.61%
same,score,[2],1.24
same,cytochrome c release ratio,[3],1.19
same,inhibition of aggregation,[4],63%
same,glutamate uptake change,[5],-24.4%
same,aggregation suppression score,[6],1.22
same,nuclear beta-catenin stimulation,[7]; at 10 µM,0.6% (inactive)
same,nuclear beta-catenin stimulation,"[7]; stimulation, at 2 µM",1.4%
same,insulin secretion stimulation,[8],-2.2% (inactive)
same,viability decrease,[9],-8.45% (inactive)
same,tube area decrease,[10],12.9% (inactive)
same,GLP1 secretion stimulation,[11],-2% (inactive)
same,inhibition of viability,[12],1% (inactive)
same,viability decrease (inhibition),[13],-8.1% (inactive)
same,viability decrease (inhibition),[14],-8.9% (inactive)
same,inhibition,[15],14.9% (inactive)
same,red/green cell ratio (normalised),[16],1.02 (inactive)
same,normalised cell number,[16]; [21],1.02
same,normalised cell number,[16]; [22],1.05
same,z-score,[17]; [23],-0.279 (inactive) and 0.626 (inactive)
same,z-score,[17]; [24],0.595 and -0.386
same,remaining NAD,[18],10 nM (inactive)
same,luciferase signal,[19],60 AU (inactive)
